system: EPHA7; conditions: concentration: 1 μM, replicates: in singlicate; n = 1
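Note: KINOMEscan kinase panel screen.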

Structure (SMILES) | %Inh [%]
O=C(Nc1ccc2c(c1)OCO2)NC1CCN(c2ccnc(NCc3ccc(F)cc3)n2)CC1 [GSK1379859] | 1
Nc1ncnc2c1ncn2-c1cccc(F)c1 [SKF-97560] | 10
COc1ccc(-c2cc3c(C)nc(N)nc3n([C@H]3CC[C@H](O)CC3)c2=O)cn1 | 0
COc1ccc(CNC(=O)NC2CCN(c3ccnc(Nc4ccc(F)cc4)n3)C2)cc1 (stereo not shown) [GSK1379706] | 1
Nc1ncnc2c1ncn2-c1cccc2ccccc12 [SKF-97184] | 0
COc1cccc(C2=C(N(C)c3ccccc3)C(=O)NC2=O)c1 [SB-334865] | 5
Nc1nc(N)c2nc(-c3ccccc3)[nH]c2n1 [SKF-12778] | 3
COc1cc2ncn(-c3cc(OCc4ccncc4Br)c(C(N)=O)s3)c2cc1OC [GW854278] | 0
Nc1n[nH]c2nnc(-c3ccccc3)c(-c3ccccc3)c12 [GW554060] | 0
Nc1nc(-c2ccccc2F)c(-c2ccnc3ccccc23)s1 [GW560459] | 0
Nc1nccc2scc(-c3ccc4c(c3)CCN4C(=O)Cc3ccccc3)c12 [GSK2576924] | 4
Cc1cccc(-c2cc(-c3c[nH]nc3-c3ccccn3)ccn2)c1 [GW679395] | 0
Cc1ccc(-c2ccc3c(ccc4sc5c(c43)NC[C@@H](C)N=C5N(C)C)n2)cn1 | 0
CCCNC(=O)Nc1ccc(Oc2ncnc3ccn(C)c23)cc1 | 0
CCCC(=O)Nc1n[nH]c2ncc(-c3cccc4ccccc34)cc12 [SB-642057] | 4
CCC(=O)c1c(-c2ccccc2)c2cc(Cl)ccc2c(=O)n1Cc1ccc(C(=O)O)cc1 | 0
COc1cc2ncn(-c3cc(OCCCc4ccccc4)c(C(N)=O)s3)c2cc1OC [GSK205189] | 5
Cc1cc(Nc2nc(-c3cccc(C)n3)nc3ccccc23)ccn1 [GW872411] | 0
COc1ccc(-c2cc3c(C)nc(N)nc3n([C@H]3CC[C@H](OCCO)CC3)c2=O)cn1 | 0
O=C(Nc1n[nH]c2nc(-c3ccccc3)c(Cl)cc12)C1CC1 [SB-734909] | 17
COc1cc2ncn(-c3cc(OCc4ccc(S(C)(=O)=O)cc4)c(C(N)=O)s3)c2cc1OC [GW869979] | 22
CN1C(=O)C(Nc2ccccc2)=C(c2ccccc2)C1=O [SB-300079] | 0

system: EPHA8; conditions: concentration: 1 μM, replicates: in singlicate; n = 1

Structure (SMILES) | %Inh [%]
CCn1c(-c2ccoc2)nc2cnccc21 [SB-733887] | 24
O=c1cc(N2CCOCC2)nc2n(Cc3ccc(F)c(Cl)c3)ccn12 [GSK2297099] | 6
Cc1cccc(-c2nc(Nc3ccc4c(cnn4C)c3)c3ccccc3n2)n1 [GW876731] | 0
Cl.NS(=O)(=O)c1cccc(Nc2cc(-c3ccc(F)cc3)n[nH]2)c1 [GW824645] | 21
COc1cc(Nc2nccc(N3CCC(NC(=O)C4COc5ccccc5O4)C3)n2)cc(OC)c1OC (stereo not shown) [GSK1379761] | 5
COC(=O)c1c(-c2ccccc2)c2cc(Br)ccc2c(=O)n1Cc1ccc(NC(=O)CCC(=O)O)cc1 | 12
CN1C(=O)C(Nc2cc(Cl)c(O)c(Cl)c2)=C(c2ccc(Cl)cc2)C1=O [SB-404321] | 0
CCC(=O)c1c(-c2ccccc2)c2cc(Cl)ccc2c(=O)n1Cc1cc(S(C)(=O)=O)n(CC(N)=O)n1 | 0
Nc1ncnc2c1ncn2-c1ccc(Cl)cc1 [AH2635] | 3
O=C(NCc1cccs1)c1cc(C(=O)c2c(Cl)cccc2Cl)c[nH]1 [GW823670] | 4
CCn1c(-c2nonc2N)nc2ccccc21 [SB-693162/GW549034] | 0
O=C(NCCNc1ccnc(Nc2ccc(F)cc2)n1)Nc1ccc2c(c1)OCO2 [GSK1379882] | 0
COc1ccc(Nc2nccc(N3CCC(NS(=O)(=O)c4ccc(NC(C)=O)cc4)C3)n2)cc1 (stereo not shown) [GSK1379729] | 7
COc1cc2nccc(Nc3cccc(Oc4ccccc4)c3)c2cc1OC.Cl [GW284543] | 6
O=C(Nc1ccc2c(c1)OCO2)NC1CCN(c2ccnc(NCc3ccc(F)cc3)n2)CC1 [GSK1379859] | 0
Nc1ncnc2c1ncn2-c1cccc(F)c1 [SKF-97560] | 10
COc1ccc(-c2cc3c(C)nc(N)nc3n([C@H]3CC[C@H](O)CC3)c2=O)cn1 | 0
COc1ccc(CNC(=O)NC2CCN(c3ccnc(Nc4ccc(F)cc4)n3)C2)cc1 (stereo not shown) [GSK1379706] | 16

Structure (SMILES) | %Inh [%]
Nc1ncnc2c1ncn2-c1cccc2ccccc12 [SKF-97184] | 0
COc1cccc(C2=C(N(C)c3ccccc3)C(=O)NC2=O)c1 [SB-334865] | 7
Nc1nc(N)c2nc(-c3ccccc3)[nH]c2n1 [SKF-12778] | 4
COc1cc2ncn(-c3cc(OCc4ccncc4Br)c(C(N)=O)s3)c2cc1OC [GW854278] | 5
Nc1n[nH]c2nnc(-c3ccccc3)c(-c3ccccc3)c12 [GW554060] | 10
Nc1nc(-c2ccccc2F)c(-c2ccnc3ccccc23)s1 [GW560459] | 0
Nc1nccc2scc(-c3ccc4c(c3)CCN4C(=O)Cc3ccccc3)c12 [GSK2576924] | 15
Cc1cccc(-c2cc(-c3c[nH]nc3-c3ccccn3)ccn2)c1 [GW679395] | 13
Cc1ccc(-c2ccc3c(ccc4sc5c(c43)NC[C@@H](C)N=C5N(C)C)n2)cn1 | 0
CCCNC(=O)Nc1ccc(Oc2ncnc3ccn(C)c23)cc1 | 0
CCCC(=O)Nc1n[nH]c2ncc(-c3cccc4ccccc34)cc12 [SB-642057] | 1
CCC(=O)c1c(-c2ccccc2)c2cc(Cl)ccc2c(=O)n1Cc1ccc(C(=O)O)cc1 | 4
COc1cc2ncn(-c3cc(OCCCc4ccccc4)c(C(N)=O)s3)c2cc1OC [GSK205189] | 17
Cc1cc(Nc2nc(-c3cccc(C)n3)nc3ccccc23)ccn1 [GW872411] | 0
COc1ccc(-c2cc3c(C)nc(N)nc3n([C@H]3CC[C@H](OCCO)CC3)c2=O)cn1 | 0
O=C(Nc1n[nH]c2nc(-c3ccccc3)c(Cl)cc12)C1CC1 [SB-734909] | 21
COc1cc2ncn(-c3cc(OCc4ccc(S(C)(=O)=O)cc4)c(C(N)=O)s3)c2cc1OC [GW869979] | 17
CN1C(=O)C(Nc2ccccc2)=C(c2ccccc2)C1=O [SB-300079] | 0

— PMC5540273 (PLoS ONE, 2017)
